In PubChem BioAssay (EPA / NIEHS) one finds outcome and AC50 data, which are given here for 17 compounds.

Active and inactive are the calls of the source. How the source made its calls: active means hit-call score of the fitted dose curve at least 0.9, where 1 is the maximum; inactive means score below 0.9.

Sequence of Cytochrome P450 2C18 (Homo sapiens) (P33260 whole entry, looked up): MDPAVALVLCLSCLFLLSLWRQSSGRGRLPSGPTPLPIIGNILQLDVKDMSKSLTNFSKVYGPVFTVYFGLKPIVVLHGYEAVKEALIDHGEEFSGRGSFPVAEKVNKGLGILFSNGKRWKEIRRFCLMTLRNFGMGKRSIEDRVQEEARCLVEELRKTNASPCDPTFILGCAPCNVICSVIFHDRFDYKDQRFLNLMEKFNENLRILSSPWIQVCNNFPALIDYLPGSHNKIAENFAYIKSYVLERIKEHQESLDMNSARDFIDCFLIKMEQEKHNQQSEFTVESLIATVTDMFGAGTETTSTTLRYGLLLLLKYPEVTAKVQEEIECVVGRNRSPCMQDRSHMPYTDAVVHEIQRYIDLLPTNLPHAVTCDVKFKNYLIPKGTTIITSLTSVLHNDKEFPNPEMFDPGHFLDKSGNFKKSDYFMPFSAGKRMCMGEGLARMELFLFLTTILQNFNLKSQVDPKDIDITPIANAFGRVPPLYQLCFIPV

The target in the assay is Cytochrome P450 2C18 (Homo sapiens) (UniProt P33260). The experiment in a line: NVS_ADME_hCYP2C18: NovaScreen (NVS) CYP450-related Enzyme Activity (ADME) Assay for human CYP2C18 (AID 2283103). The protocol:
NVS_ADME_hCYP2C18 is a biochemical, single-readout assay that uses extracted gene-proteins in a cell-free assay. Measurements were taken 0.5 hour after chemical dosing in a 96-well plate.NVS_ADME_hCYP2C18 is one of one assay component(s) measured or calculated from the NVS_ADME_hCYP2C18 assay. It is designed to make measurements of enzyme activity, a form of enzyme reporter, as detected with fluorescence intensity signals by Fluorescence technology.Data from the assay component NVS_ADME_hCYP2C18 was analyzed into 1 assay endpoint. This assay endpoint, NVS_ADME_hCYP2C18, was analyzed in the positive analysis fitting direction relative to Acetonitrile as the negative control and baseline of activity. Using a type of enzyme reporter, loss-of-signal activity can be used to understand changes in the enzymatic activity as they relate to the gene CYP2C18. Furthermore, this assay endpoint can be referred to as a primary readout, because this assay has produced multiple assay endpoints where this one serves a enzymatic activity function. To generalize the intended target to other relatable targets, this assay endpoint is annotated to the cyp intended target family, where the subfamily is xenobiotic metabolism.
Binding assays used specific radioligands (tritiated, iodinated) with non-radioactive competitive displacement ligands in agonist or antagonist protocols (as indicated) and various reference compounds and inhibitors to titrate specific binding to receptors and transporters. Most enzyme assays (CYPs, kinases, phosphatases, proteases, HDACs) used recombinant protein and specific substrates (fluorescence mostly, some colorimetric and radioactive) and inhibitors, followed by a biochemical separation of substrate and product. All assays for the biochemical HTS were initially run in duplicate at a single concentration (10 uM for CYP450 assays and 25 uM for all others). Assay-chemical combinations meeting a pre-defined threshold (e.g., 30% inhibition and other criteria defined below) were then run in singleton concentration-response format with maximum concentration of 20 uM for CYPs and 50 uM for all others. Each assay was run with positive and negative controls, and concurrent controls on every plate. The follow-up (secondary) screen tested active chemical-pairs in concentration series, as well as a few additional assays not tested in the primary screen, some selected negative inactives, and several cases re-run in the concentration series for confirmatory purposes.
With `CCOC(=O)CC(SP(=O)(OC)OC)C(=O)OCC` (configuration not stated), the compound was classed as inactive.
The term AC50 denotes the midpoint of the concentration-response curve, whichever way the signal moves. On to `CCCOCC(=Nc1ccc(Cl)cc1C(F)(F)F)n1ccnc1`, for which the AC50 was 4.78 µM (active).
The same measure, in the same setting: the value for `CC(C)=CC1C(C(=O)OCN2C(=O)C3=C(CCCC3)C2=O)C1(C)C` (configuration not stated) was 4.3 µM (active); that for `C[Si](Cn1cncn1)(c1ccc(F)cc1)c1ccc(F)cc1` was 0.645 µM (active); that for `CSC1=N[C@@](C)(c2ccccc2)C(=O)N1Nc1ccccc1` was 5.62 µM (active).
Take `CCOP(=S)(OCC)Oc1ccc2c(C)c(Cl)c(=O)oc2c1`: the AC50 was 0.734 µM (active).
Regarding `S=C1NCCN1`, the call was inactive.
For `C#CC(C)(C)NC(=O)c1cc(Cl)cc(Cl)c1`, the AC50 is 2.67 µM (active).
Consider `CC[C@H](C)[C@H]1O[C@]2(C=C[C@@H]1C)C[C@@H]1C[C@@H](C/C=C(\C)[C@@H](O[C@H]3C[C@H](OC)[C@@H](O[C@H]4C[C@H](OC)[C@@H](NC)[C@H](C)O4)[C@H](C)O3)[C@@H](C)/C=C/C=C3\CO[C@@H]4[C@H](O)C(C)=C[C@@H](C(=O)O1)[C@]34O)O2`, for which the AC50 is 5.39 µM (active).
The same measure, in the same setting: the value for `CCCSP(=O)(OCC)Oc1ccc(Br)cc1Cl` (configuration not stated) was 3.45 µM (active); that for `CON=C(C(=O)OC)c1ccccc1CON=C(C)c1cccc(C(F)(F)F)c1` was 1.21 µM (active); that for `CCOP(=S)(OCC)Oc1ccc([N+](=O)[O-])cc1` was 1.95 µM (active).
The same measure, in the same setting: the value for `C#CCC1=C(C)C(OC(=O)C2C(C=C(C)C)C2(C)C)CC1=O` (configuration not stated) was 7.41 µM (active); that for `FC(F)C(F)(F)OCC(Cn1cncn1)c1ccc(Cl)cc1Cl` (configuration not stated) was 0.915 µM (active); that for `C=C(C)[C@H]1Cc2c(ccc3c2O[C@@H]2COc4cc(OC)c(OC)cc4[C@@H]2C3=O)O1` was 2.62 µM (active).
Consider `COc1ccc(C(=CC(=O)N2CCOCC2)c2ccc(Cl)cc2)cc1OC`, for which the half-maximal activity concentration (AC50) is 7 µM (active).
Consider `CC(C1CC1)C(O)(Cn1cncn1)c1ccc(Cl)cc1` (configuration not stated), for which the AC50 is 3.26 µM (active).
